In test [1] the target is human Retinoid X Receptor beta (RXRb), RXRB (gene 6257) (UniProt P28702). Put plainly: ATG_RXRb_TRANS: Attagene TRANS-FACTORIAL HepG2 Assay for human Retinoid X Receptor beta (RXRb) (AID 2283013; active = hit-call score of the fitted dose curve at least 0.9, where 1 is the maximum). In a few lines: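 HepG2 cells were transiently transfected with multiplexed GAL4-UAS reporters and a chimeric RXRb-Gal4 construct, then exposed for 24 h. Reporter mRNA was quantified by RT-PCR, FAM labeling, HpaI digestion and capillary electrophoresis; gain of signal was scored against DMSO.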

Test [2] has as its target human Thyroid Receptor alpha (THRa1), THRA (gene 7067) (UniProt P10827). As to the kind of experiment: ATG_THRa1_TRANS: Attagene TRANS-FACTORIAL HepG2 Assay for human Thyroid Receptor alpha (THRa1) (AID 2283014; active = hit-call score of the fitted dose curve at least 0.9, where 1 is the maximum). In a few lines: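 HepG2 cells transiently transfected with chimeric NR-Gal4 and GAL4-UAS reporter units, dosed 24 h. Reporter mRNA quantified by RT-PCR, fluorescent labeling, HpaI digestion and capillary electrophoresis; gain-of-signal fit versus DMSO.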

Read-out in test [3]: E-selectin (Homo sapiens) (UniProt P16581)
Put plainly: BSK_3C_Eselectin: BioMAP Diversity Plus: 3C Assay for Eselectin Biomarker Activity (AID 2283015). Particulars: primary human endothelial cells (HUVEC); actives raise or lower the signal. In a few lines: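 Primary human umbilical vein endothelial cells (3C system), read 24 h after compound addition; E-selectin measured by ELISA. Bidirectional curve fitting against DMSO baseline; cytotoxicity by parallel SRB total-protein staining.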

Read-out in test [4]: Interleukin-1 alpha (IL1a), IL1A (gene 3552)
Put plainly: BSK_BE3C_IL1a: BioMAP Diversity Plus: BE3C Assay for Interleukin-1 alpha (IL1a) Biomarker Activity (AID 2283016). The following applies: primary human bronchial epithelial cells; actives raise or lower the signal. In short, it runs like this: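 Human primary bronchial epithelial cells, 24 h chemical exposure; IL-1a quantified by ELISA, fitted bidirectionally against DMSO. Cytotoxicity assessed in parallel by SRB total-protein staining at the time of measurement.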

Read-out in test [5]: Monocyte Chemoattractant Protein-1 (MCP1), CCL2 (gene 6347)
Put plainly: BSK_3C_MCP1: BioMAP Diversity Plus: 3C Assay for Monocyte Chemoattractant Protein-1 (MCP1) Biomarker Activity (AID 2283017). The following applies: primary human endothelial cells (HUVEC); actives raise or lower the signal. In short, it runs like this:
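Human umbilical vein endothelial cells (3C system) exposed to chemicals for 24 h; MCP-1 quantified by ELISA against the DMSO baseline with bidirectional fitting, and parallel SRB staining used to assess cytotoxicity.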

Read-out in test [6]: Monocyte Chemoattractant Protein-1 (MCP1), CCL2 (gene 6347)
As to the kind of experiment: BSK_4H_MCP1: BioMAP Diversity Plus: 4H Assay for Monocyte Chemoattractant Protein-1 (MCP1) Biomarker Activity (AID 2283018). Particulars: primary human endothelial cells (HUVEC); actives raise or lower the signal. In short, it runs like this: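 Human umbilical vein endothelial cells (4H system) exposed to chemicals for 24 h in 96-well format. MCP-1 measured by ELISA; bidirectional fitting against DMSO, with SRB total-protein staining in parallel cultures for cytotoxicity.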

Read-out in test [7]: Human Leukocyte Antigen - DR isotype (HLADR), HLA-DRA (gene 3122)
As to the kind of experiment: BSK_3C_HLADR: BioMAP Diversity Plus: 3C Assay for Human Leukocyte Antigen - DR isotype (HLADR) Biomarker Activity (AID 2283019).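 As to outcome: ELISA of cell-surface HLA-DR on HUVEC 24 h after dosing.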 Particulars: primary human endothelial cells (HUVEC); actives raise or lower the signal. In a few lines:
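HUVEC monoculture, HLA-DR measured by ELISA 24 h after chemical dosing. Fitted bidirectionally against DMSO baseline; parallel SRB staining assessed cytotoxicity, with 3C proliferation read by SRB at 48 h.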

Read-out in test [8]: Monokine induced gamma interferon (MIG), CXCL9 (gene 4283)
As to the kind of experiment: BSK_3C_MIG: BioMAP Diversity Plus: 3C Assay for Monokine induced gamma interferon (MIG) Biomarker Activity (AID 2283021).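 As to AC50: MIG protein level measured by immunoassay in the treated endothelial cultures.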 Particulars: primary human endothelial cells (HUVEC); actives raise or lower the signal. In short, it runs like this: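 HUVEC primary endothelial cultures dosed with chemical; MIG quantified by ELISA at 24 h. Data fitted bidirectionally against DMSO control, with parallel SRB total-protein staining for cytotoxicity.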

The target of test [9] is human Vitamin D Receptor (VDR), VDR (gene 7421) (UniProt P11473). As to the kind of experiment: ATG_VDR_TRANS: Attagene TRANS-FACTORIAL HepG2 Assay for human Vitamin D Receptor (VDR) (AID 2283022; active = hit-call score of the fitted dose curve at least 0.9, where 1 is the maximum). In short, it runs like this: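 HepG2 cells were transiently transfected with GAL4-UAS reporter units and a chimeric VDR-Gal4 construct, then dosed for 24 hours. Reporter mRNA was quantified by RT-PCR, fluorescent labeling, HpaI digestion and capillary electrophoresis; gain of signal analysed vs DMSO.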

The nature of test [10]: BSK_3C_SRB: Viability Assessment in the BioMAP Diversity Plus: 3C Assay (AID 2283023).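 Also: fitted both ways against DMSO so a hit may be signal rise or drop.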 The following applies: primary human endothelial cells (HUVEC). In a few lines: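 Human umbilical vein endothelial cells in the 3C system, treated 24 h. Total protein measured by 0.1% sulforhodamine B staining after 10% TCA fixation, read at 560 nm; bidirectional fit versus DMSO.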
Read-out in test [11]: Matrix Metallopeptidase 1 (MMP1), MMP1 (gene 4312)
Put plainly: BSK_BE3C_MMP1: BioMAP Diversity Plus: BE3C Assay for Matrix Metallopeptidase 1 (MMP1) Biomarker Activity (AID 2283024). Particulars: primary human bronchial epithelial cells; actives raise or lower the signal. In short, it runs like this:
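Human primary bronchial epithelial cells (BE3C system) dosed for 24 h; MMP-1 quantified by ELISA. Bidirectional fit against DMSO; cytotoxicity tracked in parallel cultures by SRB total-protein staining.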

The nature of test [12]: BSK_3C_Vis: BioMAP Diversity Plus: 3C Assay for Morphology Visualization (AID 2283025).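 Also: fitted both ways so gain or loss versus DMSO counts.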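 As to AC50: light microscopy image of cell morphology used as background control.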 Particulars: primary human endothelial cells (HUVEC). In a few lines: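 Human umbilical vein endothelial cell morphology was inspected by light microscopy 24 h after chemical dosing; scored bidirectionally relative to DMSO.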
Read-out in test [13]: Pselectin, SELP (gene 6403)
Put plainly: BSK_4H_Pselectin: BioMAP Diversity Plus: 4H Assay for Pselectin Biomarker Activity (AID 2283026). Particulars: primary human endothelial cells (HUVEC); actives raise or lower the signal. In a few lines: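 Primary human umbilical vein endothelial cells were treated 24 h, and cell-surface P-selectin was then quantified by ELISA. Bidirectional fit versus DMSO; cytotoxicity checked in parallel cultures by SRB total-protein staining.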

Test [14] is described as follows: BSK_4H_SRB: Viability Assessment in the BioMAP Diversity Plus: 4H Assay (AID 2283027).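 Also: cells exposed to compound for 24 h before staining.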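 As to AC50: curves fitted both ways versus DMSO so AC50 may be loss or gain.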 Particulars: primary human endothelial cells (HUVEC). In short, it runs like this: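 Absorbance at 560 nm of SRB-stained total protein served as the viability read-out in confluent primary human umbilical vein endothelium 24 h after chemical treatment. Curves were fitted bidirectionally against DMSO as negative control.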

Read-out in test [15]: Thrombomodulin, THBD (gene 7056)
As to the kind of experiment: BSK_3C_Thrombomodulin: BioMAP Diversity Plus: 3C Assay for Thrombomodulin Biomarker Activity (AID 2283029). Particulars: primary human endothelial cells (HUVEC); actives raise or lower the signal. In a few lines:
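Human umbilical vein endothelial cells were exposed to chemicals for 24 h; cell-surface thrombomodulin quantified by ELISA, with bidirectional fitting against DMSO baseline.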

Read-out in test [16]: Urokinase-type plasminogen activator receptor (uPAR), PLAUR (gene 5329)
As to the kind of experiment: BSK_4H_uPAR: BioMAP Diversity Plus: 4H Assay for Urokinase-type plasminogen activator receptor (uPAR) Biomarker Activity (AID 2283030). The following applies: primary human endothelial cells (HUVEC); actives raise or lower the signal. In short, it runs like this:
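Human umbilical vein endothelial cells in the 4H system, 24 h after chemical dosing. Cell-surface uPAR measured by ELISA, fitted in both directions versus DMSO; cytotoxicity checked by SRB total protein in parallel cultures.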

Read-out in test [17]: Interleukin-8 (IL8), CXCL8 (gene 3576)
As to the kind of experiment: BSK_3C_IL8: BioMAP Diversity Plus: 3C Assay for Interleukin-8 (IL8) Biomarker Activity (AID 2283020). The following applies: primary human endothelial cells (HUVEC); actives raise or lower the signal. In a few lines:
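Primary human umbilical vein endothelial cells were dosed for 24 h. IL-8 was quantified by ELISA and fitted bidirectionally against DMSO. Cytotoxicity was assessed in parallel cultures by SRB staining at 560 nm.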

A short description of test [18]: BSK_BE3C_SRB: Viability Assessment in the BioMAP Diversity Plus: BE3C Assay (AID 2283028). Particulars: primary human bronchial epithelial cells. In a few lines:
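Human bronchial epithelial primary cells in confluent culture, 24 h after chemical dosing; total protein by 0.1% SRB staining after 10% TCA fixation, read at 560 nm. Bidirectional fitting versus DMSO baseline.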

For test [19], the target named is Retinoic acid receptor RXR-alpha (Homo sapiens) (UniProt P19793). Put plainly: ATG_RXRa_TRANS: Attagene TRANS-FACTORIAL HepG2 Assay for human Retinoid X Receptor alpha (RXRa) (AID 2283012; active = hit-call score of the fitted dose curve at least 0.9, where 1 is the maximum). In a few lines:
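HepG2 cells transiently transfected with GAL4-UAS reporter units and chimeric RXRa-Gal4 protein, treated 24 h. Reporter mRNA measured by RT-PCR, fluorescent labelling, HpaI digestion and capillary electrophoresis. Induction fitted against DMSO.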

Records with an inconclusive call do not appear. The source made the active and inactive calls. The calls were made as follows, unless noted: active = hit-call score of the fitted dose curve at least 0.9, where 1 is the maximum; inactive = score below 0.9.

Sequence of Retinoic acid receptor RXR-alpha (Homo sapiens) (P19793 whole entry, looked up, the tested form may be a part): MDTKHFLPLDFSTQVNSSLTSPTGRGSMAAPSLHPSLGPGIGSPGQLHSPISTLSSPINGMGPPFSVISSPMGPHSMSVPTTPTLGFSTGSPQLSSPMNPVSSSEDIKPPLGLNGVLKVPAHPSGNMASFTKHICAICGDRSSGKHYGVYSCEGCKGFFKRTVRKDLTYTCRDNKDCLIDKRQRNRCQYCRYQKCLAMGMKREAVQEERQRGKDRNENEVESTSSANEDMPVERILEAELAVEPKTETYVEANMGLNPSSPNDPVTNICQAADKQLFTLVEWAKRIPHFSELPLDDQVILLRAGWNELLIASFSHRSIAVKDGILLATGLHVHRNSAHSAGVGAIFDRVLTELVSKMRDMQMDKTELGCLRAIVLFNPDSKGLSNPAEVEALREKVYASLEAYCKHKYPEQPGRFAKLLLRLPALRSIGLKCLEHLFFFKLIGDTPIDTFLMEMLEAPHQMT
Sequence of human Vitamin D Receptor (VDR), VDR (gene 7421) (P11473 whole entry, looked up, the tested form may be a part): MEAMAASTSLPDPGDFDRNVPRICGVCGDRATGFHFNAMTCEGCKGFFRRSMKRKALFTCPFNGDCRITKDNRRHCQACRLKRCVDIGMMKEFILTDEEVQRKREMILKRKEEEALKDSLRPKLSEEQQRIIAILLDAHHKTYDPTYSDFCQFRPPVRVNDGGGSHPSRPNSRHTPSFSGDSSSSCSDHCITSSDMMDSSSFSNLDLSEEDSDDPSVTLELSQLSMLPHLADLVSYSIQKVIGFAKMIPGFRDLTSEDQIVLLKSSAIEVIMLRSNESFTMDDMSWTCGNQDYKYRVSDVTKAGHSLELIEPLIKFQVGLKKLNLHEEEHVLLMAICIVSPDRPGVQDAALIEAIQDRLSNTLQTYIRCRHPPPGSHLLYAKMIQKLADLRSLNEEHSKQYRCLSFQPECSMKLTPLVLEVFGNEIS
Sequence of E-selectin (Homo sapiens) (P16581 whole entry, looked up): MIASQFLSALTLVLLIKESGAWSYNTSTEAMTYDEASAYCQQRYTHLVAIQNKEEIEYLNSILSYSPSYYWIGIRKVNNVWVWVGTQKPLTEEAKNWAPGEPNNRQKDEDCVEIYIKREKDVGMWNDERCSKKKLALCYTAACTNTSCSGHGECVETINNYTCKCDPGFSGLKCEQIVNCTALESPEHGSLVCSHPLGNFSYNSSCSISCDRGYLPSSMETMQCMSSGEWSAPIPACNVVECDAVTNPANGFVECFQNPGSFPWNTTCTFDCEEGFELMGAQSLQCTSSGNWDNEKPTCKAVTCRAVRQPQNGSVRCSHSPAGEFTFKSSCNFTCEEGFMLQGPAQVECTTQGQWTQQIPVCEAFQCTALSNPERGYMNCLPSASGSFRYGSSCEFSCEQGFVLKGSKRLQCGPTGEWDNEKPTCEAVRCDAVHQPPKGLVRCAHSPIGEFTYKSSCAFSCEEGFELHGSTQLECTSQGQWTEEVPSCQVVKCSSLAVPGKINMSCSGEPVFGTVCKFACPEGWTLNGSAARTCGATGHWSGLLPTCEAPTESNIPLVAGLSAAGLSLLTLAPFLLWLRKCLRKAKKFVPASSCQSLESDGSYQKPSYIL
Sequence of human Retinoid X Receptor beta (RXRb), RXRB (gene 6257) (P28702 whole entry, looked up, the tested form may be a part): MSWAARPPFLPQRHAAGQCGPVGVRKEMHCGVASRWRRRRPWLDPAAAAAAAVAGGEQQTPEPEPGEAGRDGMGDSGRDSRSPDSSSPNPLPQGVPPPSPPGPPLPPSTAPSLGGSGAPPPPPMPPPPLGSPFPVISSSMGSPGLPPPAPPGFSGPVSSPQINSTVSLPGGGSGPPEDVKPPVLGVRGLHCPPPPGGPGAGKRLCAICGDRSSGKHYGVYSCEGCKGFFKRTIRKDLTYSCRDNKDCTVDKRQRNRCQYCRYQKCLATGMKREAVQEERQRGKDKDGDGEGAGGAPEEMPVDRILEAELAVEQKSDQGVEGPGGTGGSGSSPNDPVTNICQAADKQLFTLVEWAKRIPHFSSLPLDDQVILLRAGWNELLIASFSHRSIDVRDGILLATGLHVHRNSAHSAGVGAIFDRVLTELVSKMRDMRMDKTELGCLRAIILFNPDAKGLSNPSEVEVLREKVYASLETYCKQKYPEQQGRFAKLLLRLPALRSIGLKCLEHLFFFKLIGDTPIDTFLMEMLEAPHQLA
Sequence of human Thyroid Receptor alpha (THRa1), THRA (gene 7067) (P10827 whole entry, looked up, the tested form may be a part): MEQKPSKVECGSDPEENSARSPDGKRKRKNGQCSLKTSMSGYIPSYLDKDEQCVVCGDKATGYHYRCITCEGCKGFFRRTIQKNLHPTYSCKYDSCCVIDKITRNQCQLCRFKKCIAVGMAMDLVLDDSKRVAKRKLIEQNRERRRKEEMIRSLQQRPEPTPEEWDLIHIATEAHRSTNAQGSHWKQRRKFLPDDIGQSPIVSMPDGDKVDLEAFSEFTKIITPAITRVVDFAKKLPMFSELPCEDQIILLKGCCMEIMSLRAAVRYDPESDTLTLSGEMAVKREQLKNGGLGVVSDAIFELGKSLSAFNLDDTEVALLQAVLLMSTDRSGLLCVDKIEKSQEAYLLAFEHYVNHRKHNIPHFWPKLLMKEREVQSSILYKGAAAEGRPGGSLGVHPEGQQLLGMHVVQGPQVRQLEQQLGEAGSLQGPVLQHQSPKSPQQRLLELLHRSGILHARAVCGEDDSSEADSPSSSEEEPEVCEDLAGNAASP

On to `COc1ccc(O)c(C(C)(C)C)c1`, for which the AC50 (as a rule, the midpoint of the concentration-response curve, whichever way the signal moves) in test [1] is 8.56 µM (active). In addition, the call in test [2], in test [3], in [4], in [5], in test [6] and in [7] was inactive. The result in test [8], in test [9], in test [10], in test [11], in [12] and in test [13] was inactive. In addition, the outcome in [14], in [15] and in test [16] was inactive.

For `CCOCCOC(C)=O`, the result in test [1], in test [2], in test [3], in [4], in test [5] and in [6] was inactive. Further, the outcome in test [7], in test [17], in test [8], in test [10], in [11] and in test [12] was inactive. Moreover, the outcome in test [13], in test [14], in [18], in test [15] and in test [16] was inactive.

For the compound `C=CC(=O)NCNC(=O)C=C`, the result in [3], in [4], in test [5], in [6], in test [7] and in test [17] was inactive. The outcome in [8], in test [9], in test [10], in test [11], in [12] and in test [14] was inactive. In addition, the outcome in [18], in test [15] and in test [16] was inactive.

With `CC#Cc1cc(C)nc(Nc2ccccc2)n1`, the compound was called inactive in test [19], in test [3], in [4], in test [5], in [6] and in [7]. For the same compound, the result in test [17], in [8], in [9], in test [10], in [11] and in test [12] was inactive. Also, the outcome in [13], in test [14], in test [18], in test [15] and in test [16] was inactive. Moreover, the AC50 in [1] was 61.7 µM (active).

As to `Cc1ccccc1CO[C@@H]1C[C@@]2(C(C)C)CC[C@]1(C)O2`, the outcome in [19], in [1], in test [3], in test [4], in test [5] and in test [6] was inactive. Besides, the result in test [7], in [17], in test [8], in test [9], in [11] and in test [12] was inactive. Further, the result in test [14], in test [15] and in test [16] was inactive. Further, the AC50 in [10] is 31.3 µM (active).

With `Oc1ccc(C(c2ccc(O)cc2)(C(F)(F)F)C(F)(F)F)cc1`, the result in test [19], in test [2] and in [9] was inactive. Besides, the half-maximal activity concentration (AC50) in [1] was 5 µM (active) [middle of 4 runs]; in test [3], 30.1 µM (active); in test [4], 30.8 µM (active); in test [5] it was 19.9 µM (active); in test [6], 14 µM (active); in [7], 18.5 µM (active). In addition, the concentration at half-maximal activity (AC50) in [8] is 34.9 µM (active); in [10], 16.2 µM (active); in test [11] it was 34 µM (active); in [12] it was 18.7 µM (active); in test [14], 28 µM (active); in test [15] it was 21.3 µM (active). For the same compound, the AC50 in [16] is 32.5 µM (active).

For the compound `ClC1=C(Cl)[C@]2(Cl)[C@@H]3[C@@H]4C[C@@H]([C@H]5O[C@@H]45)[C@@H]3[C@@]1(Cl)C2(Cl)Cl`, the compound was classed as inactive in test [19], in test [3], in [4], in test [5], in test [17] and in [8]. Besides, the outcome in test [9], in [11], in test [13], in [14], in test [15] and in test [16] was inactive. In addition, the AC50 in test [1] is 24.4 µM (active); in test [7], 20 µM (active); in [10], 12.5 µM (active); in test [12], 13.7 µM (active).

Values taken from PubChem BioAssay (EPA / NIEHS).
